Active and inactive are the calls of the source. How the source made its calls: active means hit-call score of the fitted dose curve at least 0.9, where 1 is the maximum; inactive means score below 0.9.
Tests used:
[1] = ATG_GLI_CIS: Attagene CIS-FACTORIAL HepG2 Assay for human Zinc Finger Protein GLI1 (AID 2282945); details: HepG2, Attagene cis-factorial reporter mRNA, GLI element; actives raise or lower the signal
Outline: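 Bidirectional curve fits relative to DMSO, using reporter mRNA levels from RT-PCR plus capillary electrophoresis. Cells were HepG2 transiently carrying cis-regulated reporter constructs, harvested 24 h after dosing.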

[2] = biological target: Bile acid receptor (Homo sapiens) (UniProt Q96RI1); experiment: ATG_IR1_CIS: Attagene CIS-FACTORIAL HepG2 Assay for human Nuclear Receptor Subfamily 1 Group H Member 4 (NR1H4), IR1 submotif (AID 2282946); details: IR1 reporter transcription, actives raise or lower the signal
Outline: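 HepG2 cells transiently transfected with multiplexed cis-element reporter units read endogenous transcription factor activity. After 24 h compound exposure, reporter mRNA was quantified by RT-PCR, fluorescent labelling, HpaI digestion and capillary electrophoresis; bidirectional fitting versus DMSO baseline.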

[3] = ATG_GRE_CIS: Attagene CIS-FACTORIAL HepG2 Assay for human Glucocorticoid Response Elements (GRE) (AID 2282947); details: HepG2 GRE cis-reporter, Attagene multiplex mRNA; actives raise or lower the signal
Outline: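 Multiplexed cis-reporter mRNA induction, HepG2, 24 h post-dose. RT-PCR, FAM-labelled, HpaI-digested amplicons by CE. Bidirectional fit vs DMSO.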

[4] = ATG_ISRE_CIS: Attagene CIS-FACTORIAL HepG2 Assay for human Interferon Regulatory Factor 1 (IRF1) binding to an Interferon-Stimulated Response Element (ISRE) (AID 2282948); details: HepG2 ISRE cis-reporter (Attagene), mRNA transcription readout; actives raise or lower the signal
Outline: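 Signal reflects induction or loss of ISRE-linked reporter mRNA in transiently transfected HepG2 cells after a 24 h treatment, detected by fluorescent RT-PCR fragments on capillary electrophoresis and normalised to DMSO.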

[5] = ATG_M_32_CIS: Attagene CIS-FACTORIAL HepG2 Assay for M32 Transcription Factor (Internal Marker) (AID 2282949); details: HepG2 Attagene cis-factorial M32 reporter, mRNA; actives raise or lower the signal;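 further: background control marker of the multiplexed CIS panel rather than a real target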
Outline: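 Using DMSO as baseline, bidirectional curve fits were applied to reporter mRNA signals. These came from transiently transfected HepG2 cells exposed for 24 h, with RNA analysed by RT-PCR, FAM primer extension, HpaI digestion and CE.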

[6] = ATG_M_06_CIS: Attagene CIS-FACTORIAL HepG2 Assay for M06 Transcription Factor (Internal Marker) (AID 2282950); details: HepG2 Attagene CIS-FACTORIAL M06 internal marker reporter; actives raise or lower the signal
Outline: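 Cells (HepG2, transiently carrying cis-driven reporter units) receive chemical for 24 h before RNA isolation. Reporter cDNA is PCR-amplified, FAM-labelled by primer extension, HpaI-digested and sized on a capillary analyser.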

[7] = biological target: Hypoxia-inducible factor 1-alpha (Homo sapiens) (UniProt Q16665); experiment: ATG_HIF1a_CIS: Attagene CIS-FACTORIAL HepG2 Assay for human Hypoxia Inducible Factor 1 (HIF1A) (AID 2282951); details: HepG2 Attagene cis-factorial HIF1a reporter transcription; actives raise or lower the signal
Outline: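 RT-PCR/capillary electrophoresis fluorescence readout of reporter transcripts from endogenous-TF-driven cis elements in transfected HepG2 cells, 24 h exposure; activity fitted in both directions against DMSO controls.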

[8] = biological target: Hepatocyte nuclear factor 6 (Homo sapiens) (UniProt Q9UBC0); experiment: ATG_HNF6_CIS: Attagene CIS-FACTORIAL HepG2 Assay for human Hepatocyte Nuclear Factor 6 (HNF6) (AID 2282952); details: HepG2 Attagene cis-factorial HNF6 reporter transcription; actives raise or lower the signal
Outline: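 First, HepG2 cells were transfected with the multiplexed cis reporter library and dosed with chemical for 24 h. Next, RNA was reverse-transcribed, PCR-amplified and fluorescently labelled. Finally, HpaI-digested fragments were read by capillary electrophoresis.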

[9] = biological target: Heat shock factor protein 1 (Homo sapiens) (UniProt Q00613); experiment: ATG_HSE_CIS: Attagene CIS-FACTORIAL HepG2 Assay for human Heat Shock Transcription Factor 1 (HSE) (AID 2282953); details: HepG2 HSE cis-reporter, Attagene RNA transcription; actives raise or lower the signal
Outline: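 Liver-derived HepG2 cells carry transiently introduced multiple reporter units governed by cis promoters. Reporter RNA measured 24 h post-dose through reverse transcription, PCR amplification, fluorescent labelling and capillary electrophoresis, normalised to DMSO.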

[10] = ATG_MRE_CIS: Attagene CIS-FACTORIAL HepG2 Assay for human Metal Responsive Element (MRE) (AID 2282954); details: HepG2 MRE cis-reporter transcription, Attagene multiplex; actives raise or lower the signal
Outline: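 Multiplexed cis-reporter assay in human HepG2 liver cells, 24 h incubation with test chemical. Reporter transcripts measured by RT-PCR and capillary electrophoresis; values from bidirectional curve fitting versus DMSO.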

[11] = ATG_PBREM_CIS: Attagene CIS-FACTORIAL HepG2 Assay for human Phenobarbital-responsive Enhancer Module (PBREM) (AID 2282955); details: HepG2 PBREM cis-reporter, Attagene multiplexed transcription; actives raise or lower the signal
Outline: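 Reporter mRNA read by RT-PCR, 6-FAM primer extension, HpaI digestion and capillary electrophoresis. Transfected HepG2 cells, 24 h compound exposure. Gain or loss of signal fitted bidirectionally relative to DMSO baseline.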

[12] = biological target: Paired box protein Pax-6 (Homo sapiens) (UniProt P26367); experiment: ATG_Pax6_CIS: Attagene CIS-FACTORIAL HepG2 Assay for human Paired Box 6 (PAX6) (AID 2282956); details: HepG2 CIS-FACTORIAL PAX6 reporter transcription, RNA readout; actives raise or lower the signal
Outline: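 Values derive from bidirectional curve fitting of reporter mRNA signal relative to DMSO. HepG2 cells bearing transfected cis-regulated MRTUs were exposed for 24 h; transcripts were read by RT-PCR and capillary electrophoresis.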

[13] = ATG_PXRE_CIS: Attagene CIS-FACTORIAL HepG2 Assay for human Pregnane X Receptor Element (PXRE) (AID 2282957); details: HepG2 Attagene CIS-FACTORIAL PXRE reporter, mRNA; actives raise or lower the signal
Outline: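 After a 24 h chemical incubation, total RNA from transfected HepG2 cells was reverse-transcribed and reporter cDNA amplified, FAM-labeled, HpaI-digested and sized by capillary electrophoresis. DMSO served as baseline for bidirectional curve fitting.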

[14] = ATG_PPRE_CIS: Attagene CIS-FACTORIAL HepG2 Assay for human Peroxisome Proliferator-activated Response Element (PPRE) (AID 2282958); details: HepG2 PPRE cis-element reporter, Attagene transcription factor profiling; actives raise or lower the signal
Outline: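 Read-out: fluorescent reporter mRNA fragments resolved by capillary electrophoresis after RT-PCR. HepG2 cells carried transiently transfected PPRE-driven cis reporter constructs and were dosed for 24 h; gain or loss of signal fitted relative to DMSO.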

[15] = ATG_RORE_CIS: Attagene CIS-FACTORIAL HepG2 Assay for human RAR-related Orphan Receptor Element (RORE) (AID 2282959); details: HepG2 Attagene cis-factorial RORE reporter, mRNA; actives raise or lower the signal
Outline: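 Readout: fluorescent reporter mRNA by RT-PCR plus capillary electrophoresis, 24 h after dosing transfected HepG2 cells. Endogenous transcription factor activity on a cis promoter element is measured. Gain or loss of signal fitted against DMSO.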

[16] = ATG_Sox_CIS: Attagene CIS-FACTORIAL HepG2 Assay for human SRY-box transcription factor (SOX) (AID 2282960); details: HepG2 Attagene cis-factorial SOX reporter, mRNA; actives raise or lower the signal
Outline: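 Read-out: fluorescent RT-PCR products of SOX1-linked reporter transcripts resolved by capillary electrophoresis, fitted bidirectionally against DMSO. Transiently transfected HepG2 cells, 24 h after chemical exposure, endogenous transcription factor activity.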

[17] = biological target: Transcription factor Sp1 (Homo sapiens) (UniProt P08047); experiment: ATG_Sp1_CIS: Attagene CIS-FACTORIAL HepG2 Assay for human Specificity Protein 1 (Sp1) (AID 2282961); details: HepG2 Sp1 cis-reporter transcription, actives raise or lower the signal
Outline: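 Read-out: fluorescence of 6-FAM-labeled, HpaI-digested RT-PCR products separated by capillary electrophoresis. HepG2 cells carried transfected cis-element reporter units and were exposed to chemicals for 24 h; gain or loss of signal fitted relative to DMSO.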

[18] = ATG_SREBP_CIS: Attagene CIS-FACTORIAL HepG2 Assay for human Sterol Regulatory Element Binding (SREBP) (AID 2282962); details: HepG2 Attagene cis-factorial SREBP reporter, mRNA; actives raise or lower the signal
Outline: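 Values derive from bidirectional curve fitting with DMSO as baseline. The underlying measurement is reporter mRNA from cis-element-regulated units in transiently transfected HepG2, quantified by RT-PCR and capillary electrophoresis after 24 h exposure.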

[19] = biological target: Signal transducer and activator of transcription 3 (Homo sapiens) (UniProt P40763); experiment: ATG_STAT3_CIS: Attagene CIS-FACTORIAL HepG2 Assay for human Signal Transducer and Activator of Transcription 3 (STAT3) (AID 2282963); details: HepG2, Attagene cis-factorial STAT3 reporter transcription; actives raise or lower the signal
Outline: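 Cis-factorial format: endogenous transcription factors in HepG2 drive transfected reporter units. After 24 h treatment, reporter RNA was reverse-transcribed, amplified, FAM-labelled and HpaI-digested before CE analysis; activity scored in both directions against DMSO.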

[20] = ATG_TA_CIS: Attagene CIS-FACTORIAL HepG2 Assay for human TA Basal Promoter (AID 2282964); details: HepG2 Attagene CIS-factorial TA basal promoter reporter; actives raise or lower the signal
Outline: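 Background internal-marker endpoint from a 52-component HepG2 cis-reporter panel. Cells treated 24 h; reporter transcripts quantified via RT-PCR and CE fluorescence against DMSO baseline.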

Measured: AC50

Sequence of Transcription factor Sp1 (Homo sapiens) (P08047 whole entry, looked up): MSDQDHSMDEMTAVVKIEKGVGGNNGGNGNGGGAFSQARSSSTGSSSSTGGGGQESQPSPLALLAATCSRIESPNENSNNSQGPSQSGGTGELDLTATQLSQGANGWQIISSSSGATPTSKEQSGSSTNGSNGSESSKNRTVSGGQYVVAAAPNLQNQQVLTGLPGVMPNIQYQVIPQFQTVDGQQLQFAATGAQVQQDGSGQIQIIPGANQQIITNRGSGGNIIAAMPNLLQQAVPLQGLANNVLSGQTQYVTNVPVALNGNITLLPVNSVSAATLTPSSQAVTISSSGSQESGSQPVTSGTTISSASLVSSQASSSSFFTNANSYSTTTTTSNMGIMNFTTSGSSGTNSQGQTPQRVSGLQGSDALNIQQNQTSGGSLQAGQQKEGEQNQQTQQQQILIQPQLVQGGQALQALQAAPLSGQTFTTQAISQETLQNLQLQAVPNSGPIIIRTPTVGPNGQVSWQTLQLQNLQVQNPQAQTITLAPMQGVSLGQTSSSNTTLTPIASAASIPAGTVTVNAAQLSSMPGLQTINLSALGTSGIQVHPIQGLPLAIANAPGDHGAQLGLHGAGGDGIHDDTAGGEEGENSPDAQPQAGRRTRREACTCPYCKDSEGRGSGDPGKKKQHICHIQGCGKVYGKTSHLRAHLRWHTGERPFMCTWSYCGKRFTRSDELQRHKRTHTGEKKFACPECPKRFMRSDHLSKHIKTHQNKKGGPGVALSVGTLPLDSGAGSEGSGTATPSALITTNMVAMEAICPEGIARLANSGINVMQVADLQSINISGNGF
Sequence of Signal transducer and activator of transcription 3 (Homo sapiens) (P40763 whole entry, looked up): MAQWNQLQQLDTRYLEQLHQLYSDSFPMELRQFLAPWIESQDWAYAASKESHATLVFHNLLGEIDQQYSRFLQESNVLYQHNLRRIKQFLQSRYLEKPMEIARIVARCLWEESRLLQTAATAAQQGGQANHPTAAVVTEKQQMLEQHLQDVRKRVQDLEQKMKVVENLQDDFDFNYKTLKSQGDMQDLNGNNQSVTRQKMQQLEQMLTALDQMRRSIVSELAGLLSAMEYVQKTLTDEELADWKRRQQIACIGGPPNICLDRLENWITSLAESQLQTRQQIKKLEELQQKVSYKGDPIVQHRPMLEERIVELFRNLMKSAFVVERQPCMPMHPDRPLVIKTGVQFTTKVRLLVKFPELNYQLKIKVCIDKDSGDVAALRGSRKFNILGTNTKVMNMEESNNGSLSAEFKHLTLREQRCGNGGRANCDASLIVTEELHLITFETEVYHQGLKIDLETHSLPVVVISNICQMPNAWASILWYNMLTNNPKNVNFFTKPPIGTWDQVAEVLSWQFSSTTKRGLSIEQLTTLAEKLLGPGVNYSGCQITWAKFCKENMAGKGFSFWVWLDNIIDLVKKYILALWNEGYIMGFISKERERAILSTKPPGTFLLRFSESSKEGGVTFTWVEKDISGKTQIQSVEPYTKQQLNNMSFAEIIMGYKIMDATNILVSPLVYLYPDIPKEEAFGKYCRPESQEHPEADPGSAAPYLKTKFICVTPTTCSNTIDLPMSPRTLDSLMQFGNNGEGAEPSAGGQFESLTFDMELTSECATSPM
Sequence of Hepatocyte nuclear factor 6 (Homo sapiens) (Q9UBC0 whole entry, looked up, the tested form may be a part): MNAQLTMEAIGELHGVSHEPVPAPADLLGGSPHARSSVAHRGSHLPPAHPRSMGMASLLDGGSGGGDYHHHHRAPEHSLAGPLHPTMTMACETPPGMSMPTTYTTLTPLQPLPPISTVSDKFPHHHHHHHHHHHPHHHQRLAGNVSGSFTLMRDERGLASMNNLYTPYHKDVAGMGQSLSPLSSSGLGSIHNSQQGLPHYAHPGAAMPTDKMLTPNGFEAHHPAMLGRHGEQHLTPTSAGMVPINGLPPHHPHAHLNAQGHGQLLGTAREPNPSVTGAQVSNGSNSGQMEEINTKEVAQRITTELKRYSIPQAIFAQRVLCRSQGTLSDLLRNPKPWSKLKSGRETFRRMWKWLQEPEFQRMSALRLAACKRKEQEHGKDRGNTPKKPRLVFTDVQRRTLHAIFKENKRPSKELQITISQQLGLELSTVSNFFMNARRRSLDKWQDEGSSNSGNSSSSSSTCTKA
Sequence of Paired box protein Pax-6 (Homo sapiens) (P26367 whole entry, looked up): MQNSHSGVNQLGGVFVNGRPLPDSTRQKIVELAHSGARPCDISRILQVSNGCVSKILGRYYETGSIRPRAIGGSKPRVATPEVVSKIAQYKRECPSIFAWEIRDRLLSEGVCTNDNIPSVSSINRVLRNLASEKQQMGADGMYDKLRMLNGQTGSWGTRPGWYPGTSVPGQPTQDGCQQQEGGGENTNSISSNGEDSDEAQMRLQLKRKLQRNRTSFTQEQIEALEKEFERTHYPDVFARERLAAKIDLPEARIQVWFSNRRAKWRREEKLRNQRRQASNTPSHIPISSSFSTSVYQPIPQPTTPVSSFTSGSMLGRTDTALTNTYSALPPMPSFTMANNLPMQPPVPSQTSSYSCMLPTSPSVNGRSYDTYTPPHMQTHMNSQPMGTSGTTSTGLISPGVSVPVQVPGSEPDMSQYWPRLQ
Sequence of Bile acid receptor (Homo sapiens) (Q96RI1 whole entry, looked up): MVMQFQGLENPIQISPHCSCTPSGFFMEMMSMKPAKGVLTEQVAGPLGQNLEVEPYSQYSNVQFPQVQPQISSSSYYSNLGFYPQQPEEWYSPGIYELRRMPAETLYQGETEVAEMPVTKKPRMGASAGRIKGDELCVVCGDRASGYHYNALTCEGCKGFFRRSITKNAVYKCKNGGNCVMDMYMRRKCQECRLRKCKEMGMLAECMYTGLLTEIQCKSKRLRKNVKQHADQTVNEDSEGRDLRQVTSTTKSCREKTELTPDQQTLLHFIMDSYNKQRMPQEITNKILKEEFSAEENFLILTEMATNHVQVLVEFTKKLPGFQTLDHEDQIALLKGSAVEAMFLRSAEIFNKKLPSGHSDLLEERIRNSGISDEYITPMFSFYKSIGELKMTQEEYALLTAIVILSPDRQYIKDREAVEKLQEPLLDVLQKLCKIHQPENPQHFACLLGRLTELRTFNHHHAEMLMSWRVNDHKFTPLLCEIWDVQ
Sequence of Heat shock factor protein 1 (Homo sapiens) (Q00613 whole entry, looked up): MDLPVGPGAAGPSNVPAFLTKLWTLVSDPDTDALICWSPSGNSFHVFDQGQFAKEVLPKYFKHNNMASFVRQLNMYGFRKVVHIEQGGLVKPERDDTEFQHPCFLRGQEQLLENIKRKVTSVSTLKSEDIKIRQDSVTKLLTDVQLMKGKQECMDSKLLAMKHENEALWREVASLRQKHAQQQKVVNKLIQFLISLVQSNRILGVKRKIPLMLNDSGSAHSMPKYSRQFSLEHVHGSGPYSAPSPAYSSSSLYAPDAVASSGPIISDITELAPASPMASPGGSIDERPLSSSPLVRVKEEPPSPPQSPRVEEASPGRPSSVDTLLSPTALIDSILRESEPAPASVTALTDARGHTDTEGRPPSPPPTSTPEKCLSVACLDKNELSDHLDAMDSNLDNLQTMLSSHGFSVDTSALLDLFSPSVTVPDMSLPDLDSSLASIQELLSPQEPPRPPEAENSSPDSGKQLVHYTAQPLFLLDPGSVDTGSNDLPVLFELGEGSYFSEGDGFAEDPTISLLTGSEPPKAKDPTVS
Sequence of Hypoxia-inducible factor 1-alpha (Homo sapiens) (Q16665 whole entry, looked up): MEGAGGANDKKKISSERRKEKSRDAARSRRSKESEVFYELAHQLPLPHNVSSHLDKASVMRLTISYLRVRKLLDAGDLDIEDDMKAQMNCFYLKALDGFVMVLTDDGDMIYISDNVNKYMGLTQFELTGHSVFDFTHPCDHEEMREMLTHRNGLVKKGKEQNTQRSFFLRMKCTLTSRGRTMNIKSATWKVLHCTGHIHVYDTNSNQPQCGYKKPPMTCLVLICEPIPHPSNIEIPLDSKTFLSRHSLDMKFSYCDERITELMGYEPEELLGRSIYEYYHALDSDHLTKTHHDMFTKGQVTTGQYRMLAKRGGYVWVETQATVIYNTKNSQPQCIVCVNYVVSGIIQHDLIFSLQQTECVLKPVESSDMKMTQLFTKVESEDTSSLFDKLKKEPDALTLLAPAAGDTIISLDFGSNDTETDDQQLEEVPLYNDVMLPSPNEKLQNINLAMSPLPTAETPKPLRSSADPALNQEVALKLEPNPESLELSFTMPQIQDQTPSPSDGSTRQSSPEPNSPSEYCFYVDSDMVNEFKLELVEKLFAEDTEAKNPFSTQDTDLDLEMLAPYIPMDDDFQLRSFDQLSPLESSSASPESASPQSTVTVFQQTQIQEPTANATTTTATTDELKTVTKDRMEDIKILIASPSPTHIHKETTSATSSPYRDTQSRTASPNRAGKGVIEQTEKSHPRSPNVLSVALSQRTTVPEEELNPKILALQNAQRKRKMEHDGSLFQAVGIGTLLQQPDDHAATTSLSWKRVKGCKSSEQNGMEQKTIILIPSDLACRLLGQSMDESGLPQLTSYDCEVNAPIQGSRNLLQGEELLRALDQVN

c1ccc2c(c1)-c1ccc3ccc4cccc5cc-2c1c3c45
active: [7] 0.0166 µM | [13] 1.02 µM | [15] 0.163 µM
inactive: all other assays above

CCC=C(C)C=O
active: [13] 24.7 µM
not listed: [9]
inactive: all other assays above

CC(=O)CC(=O)N(C)C
not listed: [11] | [12] | [14]
inactive: all other assays above

CC1=CC(C)C(C=O)C(C)C1 (configuration not stated) (tested in a mixture with another compound)
active: [13] 15.9 µM
not listed: [14]
inactive: all other assays above

CCC(=O)OCC=Cc1ccccc1
active: [13] 33.1 µM
not listed: [12]
inactive: all other assays above

CCOc1ccc(NC(C)=O)cc1
not listed: [11] | [14]
inactive: all other assays above

CCCCCCCCSCc1cc(C)c(O)c(CSCCCCCCCC)c1
active: [13] 19.8 µM
not listed: [11] | [12] | [18]
inactive: all other assays above

O=C1OC2(c3ccc(O)cc3Oc3cc(O)ccc32)c2ccccc21
active: [13] 0.741 µM
not listed: [10] | [11]
inactive: all other assays above

CCOCC(C)O (configuration not stated)
active: [13] 45.3 µM
not listed: [11] | [18]
inactive: all other assays above

CCC(C)(CCCC(C)C)OC(C)=O (configuration not stated)
not listed: [13]
inactive: all other assays above

CN(C)c1ccc(C=O)cc1
not listed: [13]
inactive: all other assays above

CC1=C(C=O)C(C)(C)CCC1
active: [13] 1.75 µM
inactive: all other assays above

CCO[Si](CCC#N)(OCC)OCC
not listed: [11] | [12] | [14]
inactive: all other assays above

CC=CC(=O)C1=C(C)C=CCC1(C)C
active: [13] 55.4 µM
not listed: [11] | [12] | [20]
inactive: all other assays above
